What was measured:
Assay in all cases: DAPPL (digital affinity profiling via proximity ligation, sequencing); 10 mM Tris-HCl pH 7.5, 50 mM NaCl, 1 mM DTT, 4% glycerol, room temperature, 30 min; GST-TFs on glutathione beads, 16-mer random dsDNA library, 0.1% formaldehyde crosslink after washing; high values mean tight binding
Conditions in all cases: protein: recombinant; tags: N-terminal GST; dsDNA, one strand shown
FLI1 = target: T1, FLI1 (Homo sapiens, UniProt Q01543 1-452)
T1 sequence: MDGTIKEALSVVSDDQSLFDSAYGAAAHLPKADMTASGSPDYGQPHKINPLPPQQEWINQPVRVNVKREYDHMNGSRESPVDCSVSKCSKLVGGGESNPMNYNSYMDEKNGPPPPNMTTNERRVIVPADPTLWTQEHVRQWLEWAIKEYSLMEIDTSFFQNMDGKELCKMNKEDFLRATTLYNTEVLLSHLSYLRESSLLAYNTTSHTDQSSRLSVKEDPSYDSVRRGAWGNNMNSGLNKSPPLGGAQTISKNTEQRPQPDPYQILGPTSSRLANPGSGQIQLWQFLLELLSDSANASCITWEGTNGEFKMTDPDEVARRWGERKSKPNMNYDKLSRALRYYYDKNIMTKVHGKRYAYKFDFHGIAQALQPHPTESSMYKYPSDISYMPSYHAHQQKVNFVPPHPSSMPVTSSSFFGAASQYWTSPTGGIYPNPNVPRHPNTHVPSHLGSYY
Summary of the method: (§1)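 Human transcription factors were made in yeast as GST fusions, captured on glutathione beads and barcoded with DNA. With a tag-only sample included, the pool was incubated with 200 nmole of a random double-stranded 16-mer DNA library in Tris/NaCl/DTT/glycerol buffer at room temperature for 30 min, then crosslinked with 0.1% formaldehyde after washing, ligated by proximity, amplified and sequenced. For binding signal, each hexamer's read frequency for a factor is divided by its frequency for the tag-only sample.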

ELK1 = target: T2, ELK1 (Homo sapiens, UniProt P19419 1-428)
T2 sequence: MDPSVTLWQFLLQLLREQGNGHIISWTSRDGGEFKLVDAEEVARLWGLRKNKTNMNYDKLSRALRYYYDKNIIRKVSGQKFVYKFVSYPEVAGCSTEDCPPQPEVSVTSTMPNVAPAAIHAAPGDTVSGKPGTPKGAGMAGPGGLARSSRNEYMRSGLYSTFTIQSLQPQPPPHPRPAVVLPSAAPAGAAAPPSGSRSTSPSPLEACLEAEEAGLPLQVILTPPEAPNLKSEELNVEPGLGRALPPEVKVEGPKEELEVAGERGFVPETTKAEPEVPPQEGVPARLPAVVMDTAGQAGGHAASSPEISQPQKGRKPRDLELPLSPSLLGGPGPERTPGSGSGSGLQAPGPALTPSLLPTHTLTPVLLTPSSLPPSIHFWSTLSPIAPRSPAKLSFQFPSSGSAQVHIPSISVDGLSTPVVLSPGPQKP
Summary of the method: as §1

GABPA = target: T3, GABPA (Homo sapiens, UniProt Q06546 1-454)
T3 sequence: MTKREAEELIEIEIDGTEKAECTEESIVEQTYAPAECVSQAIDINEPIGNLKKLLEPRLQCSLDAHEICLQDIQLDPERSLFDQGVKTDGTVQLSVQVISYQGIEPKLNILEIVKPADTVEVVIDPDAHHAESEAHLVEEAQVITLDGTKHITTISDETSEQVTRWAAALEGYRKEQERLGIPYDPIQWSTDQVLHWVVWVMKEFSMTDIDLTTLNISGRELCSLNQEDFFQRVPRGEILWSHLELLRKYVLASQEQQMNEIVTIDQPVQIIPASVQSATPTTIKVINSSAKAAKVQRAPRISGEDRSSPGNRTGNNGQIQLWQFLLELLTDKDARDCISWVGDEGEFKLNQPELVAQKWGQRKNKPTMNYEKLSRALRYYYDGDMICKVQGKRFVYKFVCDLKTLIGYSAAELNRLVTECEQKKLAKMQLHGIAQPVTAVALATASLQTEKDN
Summary of the method: as §1

ERG = target: T4, ERG (Homo sapiens, UniProt P11308 1-479)
T4 sequence: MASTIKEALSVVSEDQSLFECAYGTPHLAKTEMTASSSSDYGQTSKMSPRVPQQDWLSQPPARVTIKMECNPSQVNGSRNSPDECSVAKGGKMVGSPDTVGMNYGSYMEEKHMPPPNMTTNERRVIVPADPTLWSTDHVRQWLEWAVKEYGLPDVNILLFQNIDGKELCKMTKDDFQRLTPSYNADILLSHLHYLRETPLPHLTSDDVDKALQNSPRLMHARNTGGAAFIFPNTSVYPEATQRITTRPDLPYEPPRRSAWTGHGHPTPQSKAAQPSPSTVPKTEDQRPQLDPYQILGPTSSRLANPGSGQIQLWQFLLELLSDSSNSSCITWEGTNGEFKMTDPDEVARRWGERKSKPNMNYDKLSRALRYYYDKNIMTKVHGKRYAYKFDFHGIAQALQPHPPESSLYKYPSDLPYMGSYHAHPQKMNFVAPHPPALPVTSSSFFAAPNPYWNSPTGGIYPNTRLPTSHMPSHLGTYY
Summary of the method: as §1

ELF1 = ELF1 (Homo sapiens, UniProt P32519 1-619)
ELF1, sequence (P32519 whole entry): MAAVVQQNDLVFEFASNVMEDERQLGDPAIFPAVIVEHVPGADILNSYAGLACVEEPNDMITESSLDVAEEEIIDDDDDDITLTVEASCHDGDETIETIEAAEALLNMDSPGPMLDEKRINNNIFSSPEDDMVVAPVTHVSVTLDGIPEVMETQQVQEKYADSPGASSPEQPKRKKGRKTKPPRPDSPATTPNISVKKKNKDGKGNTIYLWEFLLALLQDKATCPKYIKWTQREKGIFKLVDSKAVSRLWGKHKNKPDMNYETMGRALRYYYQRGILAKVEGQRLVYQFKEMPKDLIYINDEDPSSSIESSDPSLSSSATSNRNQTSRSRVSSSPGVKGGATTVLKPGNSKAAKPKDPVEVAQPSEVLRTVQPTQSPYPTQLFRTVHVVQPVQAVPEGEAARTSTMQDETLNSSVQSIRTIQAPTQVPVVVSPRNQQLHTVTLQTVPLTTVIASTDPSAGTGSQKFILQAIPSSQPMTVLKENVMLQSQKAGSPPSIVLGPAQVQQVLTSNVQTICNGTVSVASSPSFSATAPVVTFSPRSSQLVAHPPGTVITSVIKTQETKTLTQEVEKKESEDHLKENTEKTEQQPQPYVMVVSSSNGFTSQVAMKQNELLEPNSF
Summary of the method: as §1

EHF = target: T5, EHF (Homo sapiens, UniProt Q9NZC4 1-300)
T5 sequence: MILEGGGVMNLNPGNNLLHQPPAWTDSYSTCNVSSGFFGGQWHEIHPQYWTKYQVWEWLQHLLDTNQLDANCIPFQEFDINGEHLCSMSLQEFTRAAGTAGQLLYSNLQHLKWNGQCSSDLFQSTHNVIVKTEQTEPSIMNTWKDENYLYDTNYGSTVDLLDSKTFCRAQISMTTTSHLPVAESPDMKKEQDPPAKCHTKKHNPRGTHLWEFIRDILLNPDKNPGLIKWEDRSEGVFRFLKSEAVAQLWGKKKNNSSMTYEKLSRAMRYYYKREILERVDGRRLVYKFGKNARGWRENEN
Summary of the method: as §1

SPIB = SPIB (Homo sapiens, UniProt Q01892 1-262)
SPIB, sequence (Q01892 whole entry): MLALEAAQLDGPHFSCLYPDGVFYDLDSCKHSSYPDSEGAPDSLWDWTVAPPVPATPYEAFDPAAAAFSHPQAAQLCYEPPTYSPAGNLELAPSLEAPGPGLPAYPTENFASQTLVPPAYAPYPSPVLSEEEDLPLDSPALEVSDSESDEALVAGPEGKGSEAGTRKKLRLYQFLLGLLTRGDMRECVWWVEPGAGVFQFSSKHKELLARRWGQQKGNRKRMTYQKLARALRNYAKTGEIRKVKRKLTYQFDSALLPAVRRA
Summary of the method: as §1

ELK3 = target: T6, ELK3 (Homo sapiens, UniProt P41970 1-407)
T6 sequence: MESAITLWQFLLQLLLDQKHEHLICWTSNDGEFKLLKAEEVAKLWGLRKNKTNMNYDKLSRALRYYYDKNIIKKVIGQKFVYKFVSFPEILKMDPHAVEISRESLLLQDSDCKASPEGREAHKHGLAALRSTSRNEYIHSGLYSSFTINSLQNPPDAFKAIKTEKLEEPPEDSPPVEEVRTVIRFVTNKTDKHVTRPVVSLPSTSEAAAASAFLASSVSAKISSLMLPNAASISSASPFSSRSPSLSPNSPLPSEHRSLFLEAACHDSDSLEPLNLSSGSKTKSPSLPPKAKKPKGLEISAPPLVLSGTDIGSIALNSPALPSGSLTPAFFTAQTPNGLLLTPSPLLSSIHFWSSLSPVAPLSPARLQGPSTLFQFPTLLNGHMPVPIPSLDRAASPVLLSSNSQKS
Summary of the method: as §1

FEV = target: T7, FEV (Homo sapiens, UniProt Q99581 1-238)
T7 sequence: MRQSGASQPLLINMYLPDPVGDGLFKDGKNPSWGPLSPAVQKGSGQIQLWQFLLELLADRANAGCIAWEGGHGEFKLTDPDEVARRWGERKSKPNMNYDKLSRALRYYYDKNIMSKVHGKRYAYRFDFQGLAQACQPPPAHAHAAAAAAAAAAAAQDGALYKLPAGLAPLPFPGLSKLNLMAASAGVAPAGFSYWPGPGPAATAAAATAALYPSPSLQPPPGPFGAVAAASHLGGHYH
Summary of the method: as §1

ETV5 = ETV5 (Homo sapiens, UniProt P41161 1-510)
ETV5, sequence (P41161 whole entry): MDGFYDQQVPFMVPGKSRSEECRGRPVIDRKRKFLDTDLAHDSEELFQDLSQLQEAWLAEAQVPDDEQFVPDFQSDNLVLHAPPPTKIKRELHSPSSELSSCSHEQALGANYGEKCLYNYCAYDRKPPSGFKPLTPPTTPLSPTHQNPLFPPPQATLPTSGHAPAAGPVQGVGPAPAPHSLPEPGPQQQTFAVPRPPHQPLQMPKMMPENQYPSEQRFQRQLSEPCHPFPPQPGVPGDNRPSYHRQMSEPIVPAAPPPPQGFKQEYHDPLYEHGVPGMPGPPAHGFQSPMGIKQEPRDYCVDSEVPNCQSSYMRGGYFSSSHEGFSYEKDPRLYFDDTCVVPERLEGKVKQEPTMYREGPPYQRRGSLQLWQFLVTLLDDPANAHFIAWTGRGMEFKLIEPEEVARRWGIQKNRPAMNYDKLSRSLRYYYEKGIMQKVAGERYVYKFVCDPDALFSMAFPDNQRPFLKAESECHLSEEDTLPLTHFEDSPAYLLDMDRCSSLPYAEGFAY
Summary of the method: as §1

SPIC = target: T8, SPIC (Homo sapiens, UniProt Q8N5J4 1-248)
T8 sequence: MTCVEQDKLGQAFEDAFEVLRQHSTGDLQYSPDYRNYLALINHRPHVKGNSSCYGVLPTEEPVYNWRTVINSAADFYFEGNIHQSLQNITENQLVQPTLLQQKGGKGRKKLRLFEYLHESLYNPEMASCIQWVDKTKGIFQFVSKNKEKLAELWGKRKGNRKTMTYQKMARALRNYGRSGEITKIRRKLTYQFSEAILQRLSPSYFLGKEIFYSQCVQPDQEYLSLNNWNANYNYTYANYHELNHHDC
Summary of the method: as §1

ELF4 = ELF4 (Homo sapiens, UniProt Q99607 1-663)
ELF4, sequence (Q99607 whole entry): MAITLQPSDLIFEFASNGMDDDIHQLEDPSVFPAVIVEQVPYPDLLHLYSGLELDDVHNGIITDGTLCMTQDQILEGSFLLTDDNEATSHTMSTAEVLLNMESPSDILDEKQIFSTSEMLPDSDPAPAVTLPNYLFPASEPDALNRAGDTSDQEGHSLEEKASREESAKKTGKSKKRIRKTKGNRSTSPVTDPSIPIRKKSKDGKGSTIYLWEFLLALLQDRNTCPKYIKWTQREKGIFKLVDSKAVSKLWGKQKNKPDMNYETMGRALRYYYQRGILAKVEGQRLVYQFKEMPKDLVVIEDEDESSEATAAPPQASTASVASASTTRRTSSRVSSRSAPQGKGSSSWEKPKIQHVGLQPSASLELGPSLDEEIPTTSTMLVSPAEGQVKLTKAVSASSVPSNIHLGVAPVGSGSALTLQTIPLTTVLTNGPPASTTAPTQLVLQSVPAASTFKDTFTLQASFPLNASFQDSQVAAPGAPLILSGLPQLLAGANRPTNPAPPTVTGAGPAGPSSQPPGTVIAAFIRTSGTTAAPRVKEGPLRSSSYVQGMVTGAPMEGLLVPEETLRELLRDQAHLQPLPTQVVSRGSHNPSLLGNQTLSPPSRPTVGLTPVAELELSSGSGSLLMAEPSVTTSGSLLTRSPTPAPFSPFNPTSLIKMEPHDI
Summary of the method: as §1

ELK4 = target: T9, ELK4 (Homo sapiens, UniProt P28324-2 1-405)
T9 sequence: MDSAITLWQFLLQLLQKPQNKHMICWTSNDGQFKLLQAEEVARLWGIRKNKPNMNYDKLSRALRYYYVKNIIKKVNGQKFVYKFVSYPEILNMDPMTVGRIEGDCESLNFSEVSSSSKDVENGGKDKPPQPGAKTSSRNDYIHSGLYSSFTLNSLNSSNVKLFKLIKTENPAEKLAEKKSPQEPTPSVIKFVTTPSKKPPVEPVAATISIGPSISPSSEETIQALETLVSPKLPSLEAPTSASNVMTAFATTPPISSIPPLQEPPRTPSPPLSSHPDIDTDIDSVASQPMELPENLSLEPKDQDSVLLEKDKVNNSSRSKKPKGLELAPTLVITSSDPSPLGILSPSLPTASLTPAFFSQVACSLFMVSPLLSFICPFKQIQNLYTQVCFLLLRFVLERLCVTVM
Summary of the method: as §1

ETV2 = target: T10, ETV2 (Homo sapiens, UniProt O00321 1-342)
T10 sequence: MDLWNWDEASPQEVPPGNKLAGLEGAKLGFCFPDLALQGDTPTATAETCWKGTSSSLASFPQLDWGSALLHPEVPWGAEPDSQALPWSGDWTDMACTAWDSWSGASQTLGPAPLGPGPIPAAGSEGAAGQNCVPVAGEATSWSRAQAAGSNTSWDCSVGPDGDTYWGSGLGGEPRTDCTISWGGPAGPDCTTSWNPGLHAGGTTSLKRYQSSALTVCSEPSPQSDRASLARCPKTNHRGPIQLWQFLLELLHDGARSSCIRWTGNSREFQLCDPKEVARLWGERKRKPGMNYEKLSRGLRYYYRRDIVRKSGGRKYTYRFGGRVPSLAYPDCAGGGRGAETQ
Summary of the method: as §1

ELF3 = target: T11, ELF3 (Homo sapiens, UniProt P78545 1-371)
T11 sequence: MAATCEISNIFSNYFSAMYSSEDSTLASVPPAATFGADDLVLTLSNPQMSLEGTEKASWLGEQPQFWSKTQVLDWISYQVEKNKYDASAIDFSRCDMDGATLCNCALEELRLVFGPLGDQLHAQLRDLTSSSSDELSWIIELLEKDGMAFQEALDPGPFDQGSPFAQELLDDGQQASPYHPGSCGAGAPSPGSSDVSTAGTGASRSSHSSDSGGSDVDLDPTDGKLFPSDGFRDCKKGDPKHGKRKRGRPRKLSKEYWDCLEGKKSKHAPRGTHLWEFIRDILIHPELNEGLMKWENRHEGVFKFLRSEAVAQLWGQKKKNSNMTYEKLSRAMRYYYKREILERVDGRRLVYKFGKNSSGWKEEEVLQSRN
Summary of the method: as §1

ETV1 = ETV1 (Homo sapiens, UniProt P50549 1-477)
ETV1, sequence (P50549 whole entry): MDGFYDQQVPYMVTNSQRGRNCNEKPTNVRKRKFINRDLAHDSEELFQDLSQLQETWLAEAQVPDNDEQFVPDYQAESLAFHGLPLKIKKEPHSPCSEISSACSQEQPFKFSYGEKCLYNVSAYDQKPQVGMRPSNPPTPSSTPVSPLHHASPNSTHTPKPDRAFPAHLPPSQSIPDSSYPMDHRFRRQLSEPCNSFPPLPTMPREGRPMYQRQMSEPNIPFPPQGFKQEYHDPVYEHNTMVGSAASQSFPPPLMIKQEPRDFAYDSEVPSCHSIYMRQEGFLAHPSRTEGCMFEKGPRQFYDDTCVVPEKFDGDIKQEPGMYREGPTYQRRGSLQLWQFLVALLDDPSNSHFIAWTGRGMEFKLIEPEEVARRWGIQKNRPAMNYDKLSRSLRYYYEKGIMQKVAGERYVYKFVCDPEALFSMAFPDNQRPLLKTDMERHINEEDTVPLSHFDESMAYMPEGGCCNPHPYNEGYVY
Summary of the method: as §1

SPI1 = SPI1 (Homo sapiens, UniProt P17947 1-270)
Summary of the method: as §1

Sequence | binding signal (FLI1) | binding signal (ELK1) | binding signal (GABPA) | binding signal (ERG) | binding signal (ELF1) | binding signal (EHF) | binding signal (SPIB) | binding signal (ELK3) | binding signal (FEV) | binding signal (ETV5) | binding signal (SPIC) | binding signal (ELF4) | binding signal (ELK4) | binding signal (ETV2) | binding signal (ELF3) | binding signal (ETV1) | binding signal (SPI1)
CGCTTG | 1.1 fold enrichment (6-mer frequency, TF over GST control) | 1.14 fold enrichment (6-mer frequency, TF over GST control) | 1.09 fold enrichment (6-mer frequency, TF over GST control) | 1.05 fold enrichment (6-mer frequency, TF over GST control) | 1.07 fold enrichment (6-mer frequency, TF over GST control) | 1.04 fold enrichment (6-mer frequency, TF over GST control) | 1.25 fold enrichment (6-mer frequency, TF over GST control) | 1.07 fold enrichment (6-mer frequency, TF over GST control) | 1.08 fold enrichment (6-mer frequency, TF over GST control) | 1.06 fold enrichment (6-mer frequency, TF over GST control) | 1.16 fold enrichment (6-mer frequency, TF over GST control) | 1.01 fold enrichment (6-mer frequency, TF over GST control) | 1 fold enrichment (6-mer frequency, TF over GST control) | 1.07 fold enrichment (6-mer frequency, TF over GST control) | 1.2 fold enrichment (6-mer frequency, TF over GST control) | 1.15 fold enrichment (6-mer frequency, TF over GST control) | –
ATGTAG | 1.05 fold enrichment (6-mer frequency, TF over GST control) | 1.03 fold enrichment (6-mer frequency, TF over GST control) | 1.04 fold enrichment (6-mer frequency, TF over GST control) | 1.01 fold enrichment (6-mer frequency, TF over GST control) | 1.09 fold enrichment (6-mer frequency, TF over GST control) | 1.07 fold enrichment (6-mer frequency, TF over GST control) | 1.01 fold enrichment (6-mer frequency, TF over GST control) | 1.05 fold enrichment (6-mer frequency, TF over GST control) | 1.02 fold enrichment (6-mer frequency, TF over GST control) | 1.08 fold enrichment (6-mer frequency, TF over GST control) | 1.09 fold enrichment (6-mer frequency, TF over GST control) | 1.1 fold enrichment (6-mer frequency, TF over GST control) | 1.15 fold enrichment (6-mer frequency, TF over GST control) | 1.03 fold enrichment (6-mer frequency, TF over GST control) | 1.06 fold enrichment (6-mer frequency, TF over GST control) | – | 1 fold enrichment (6-mer frequency, TF over GST control)

From publication PMC7862700, “An all-to-all approach to the identification of sequence-specific readers for epigenetic DNA modifications on cytosine”
